{
  "source": "PubChem BioAssay (NCI)",
  "note": "This is part of a sample that, as a whole, favours compounds with a hit. Of some 83,000 tested, about 20% had one in any assay.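 Activity criterion: percent growth below 10, measured after cells in 96-well plates were exposed to a single compound concentration for 48 hours.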 A number with no mark means an inactive call. The source made the active and inactive calls.",
  "data": [
    {"tested_on": "MALME-3M melanoma", "assay": "NCI-60 one-dose screen, 48 h (100 = growth as untreated, 0 = no growth, -100 = all killed)", "conditions": "10 µM unless noted", "values": [
      {"smiles": "CC(=O)O[C@H]1C(=O)[C@@]2(C)[C@H]([C@H](OC(=O)c3ccccc3)[C@]3(O)C[C@H](OC(=O)[C@H](OC(=O)OCC4COC(C)(C)O4)[C@@H](NC(=O)c4ccccc4)c4ccccc4)C(C)=C1C3(C)C)[C@]1(OC(C)=O)CO[C@@H]1C[C@@H]2O", "note": "(stereo partly drawn)", "growth": "45%"},
      {"smiles": "CC[C@H](C)[C@H](NC(=O)C12CC(NC(C)=O)(C1)C2)C(=O)N(C)[C@H](C[C@@H](OC(C)=O)c1nc(C(=O)N[C@@H](Cc2ccccc2)C[C@H](C)C(=O)OC)cs1)C(C)C", "growth": "51.8%"},
      {"smiles": "CCn1cnc2c(Nc3cccc(Cl)c3)nc(N[C@@H]3CCCC[C@@H]3N)nc21", "growth": "15%"},
      {"smiles": "O=C(O)C1C(C(=O)O)C2(Cl)C(Cl)=C(Cl)C1(Cl)C2(Cl)Cl.[Hg]", "note": "(stereo not drawn)", "growth": "69.5%"},
      {"smiles": "CC[C@H](C)[C@H](NC(=O)[C@H]1CCCCN1C)C(=O)N(C)[C@H](C[C@@H](OC(C)=O)c1nc(C(=O)N[C@@H](Cc2ccccc2)C[C@H](C)C(=O)OC)cs1)C(C)C", "growth": "65.5%"},
      {"smiles": "CN1C(=O)C(=Cc2cn(CCCCCCn3c4ccccc4c(=O)c4ccccc43)c3ccccc23)C(=O)N(C)C1=O", "growth": "103%"},
      {"smiles": "CC(C)(C)C(=O)OCOP(=O)(OCOC(=O)C(C)(C)C)C1CCCN(O)C1=O", "note": "(stereo not drawn)", "growth": "12.3%"},
      {"smiles": "COC(=O)[C@@H](C)C[C@H](Cc1ccc2ccccc2c1)NC(=O)c1csc([C@@H](C[C@H](C(C)C)N(C)C(=O)[C@@H](NC(=O)[C@H]2CCCCN2C)C(C)C)OC(C)=O)n1", "growth": "63.1%"},
      {"smiles": "C=C1C(=O)O[C@H]2[C@H]1CC/C(COC(=O)C(=O)c1cn(Cc3ccccc3)c3ccccc13)=C\\CC[C@@]1(C)O[C@@H]21", "growth": "-41.7% (active)"},
      {"smiles": "CN(CCCCN(C)CCOS(C)(=O)=O)CCOS(C)(=O)=O", "growth": "86.9%"},
      {"smiles": "NC(=O)CNc1ccc([As]=[As]c2ccc(NCC(N)=O)cc2)cc1", "note": "(stereo not drawn)", "growth": "47.2%"}
    ]},
    {"tested_on": "MDA-MB-231 breast", "assay": "NCI-60 one-dose screen, 48 h (100 = growth as untreated, 0 = no growth, -100 = all killed)", "conditions": "10 µM unless noted", "values": [
      {"smiles": "O=NN1CCCc2cccc(O)c21", "growth": "78.8%"},
      {"smiles": "Fc1ccc2c(c1)c(-c1nc(-c3c[nH]c4ncccc34)cs1)cn2CCN1CCOCC1", "growth": "42.6%"},
      {"smiles": "CC(=O)Nc1nc2c(s1)CC[C@@]1(C)C2=CC[C@H]2[C@@H]3CC[C@H](O)[C@@]3(C)CC[C@@H]21", "growth": "81.5%"},
      {"smiles": "CN(C)CC(C(=O)Cc1ccccc1)c1ccccc1", "note": "(stereo not drawn)", "growth": "106%"},
      {"smiles": "CCOC(=O)[C@@H](C)C[C@H](Cc1ccccc1)NC(=O)c1csc([C@@H](C[C@H](C(C)C)N(C)C(=O)[C@H](CCC(C)C)NC(=O)[C@H]2CCCCN2C)OC(C)=O)n1", "growth": "1.66% (active)"},
      {"smiles": "CCCCCCCCCCCCCCCCCC1OC[C@H](COC(=O)O[C@@H](C(=O)O[C@H]2C[C@@]3(O)[C@@H](OC(=O)c4ccccc4)[C@@H]4[C@]5(OC(C)=O)CO[C@@H]5C[C@H](O)[C@@]4(C)C(=O)[C@H](OC(C)=O)C(=C2C)C3(C)C)[C@@H](NC(=O)c2ccccc2)c2ccccc2)O1", "note": "(stereo partly drawn)", "growth": "47.2%"},
      {"smiles": "c1cnc2[nH]cc(-c3csc(-c4cn(CCCCN5CCCCC5)c5ccccc45)n3)c2c1", "growth": "83.3%"},
      {"smiles": "C=C1C[C@](OC)([C@H](O)C(=O)N[C@@H](OC)[C@@H]2C[C@@H](O)C(C)(C)[C@@H](C[C@@H](COC)OC)O2)O[C@H](C)[C@@H]1C", "growth": "-55.7% (active)"},
      {"smiles": "O=C(Nc1ccc(O)cc1)C(Cl)(Cl)Cl", "growth": "98.4%"},
      {"smiles": "Cc1c(NS(=O)(=O)c2ccccc2)ccc([N+](=O)[O-])c1Cl", "growth": "84.8%"},
      {"smiles": "CCCCN1CCCC[C@@H]1C(=O)N[C@H](C(=O)N(C)[C@H](C[C@@H](OC(C)=O)c1nc(C(=O)NC2CCC(C(=O)OC)CC2)cs1)C(C)C)C(C)C", "note": "(stereo partly drawn)", "growth": "45.7%"},
      {"smiles": "Cn1cc(-c2csc(-c3cn(CCCCN4CCCCC4)c4ccc(F)cc34)n2)c2cccnc21", "growth": "71.4%"},
      {"smiles": "CC1=C(CN)C2=C(C)C3(CC3)[C@@](C)(O)C(=O)C2=C1", "growth": "95.2%"},
      {"smiles": "CC(=O)O[C@H]1C(=O)[C@@]2(C)[C@H]([C@H](OC(=O)c3ccccc3)[C@]3(O)C[C@H](OC(=O)[C@H](OC(=O)OC[C@H]4COC(C)(C)O4)[C@@H](NC(=O)c4ccccc4)c4ccccc4)C(C)=C1C3(C)C)[C@]1(OC(C)=O)CO[C@@H]1C[C@@H]2O", "growth": "-4.56% (active)"},
      {"smiles": "Cn1cc(-c2csc(-c3cn(CCN4CCOCC4)c4ccc(F)cc34)n2)c2cccnc21", "growth": "35.1%"},
      {"smiles": "Brc1ccc2c(c1)c(-c1nc(-c3c[nH]c4ncccc34)cs1)cn2CCN1CCOCC1", "growth": "53.3%"},
      {"smiles": "COC(=O)[C@@H](C)C[C@H](Cc1ccccc1)NC(=O)c1csc([C@@H](C[C@H](C(C)C)N(C)C(=O)[C@@H](NC(=O)[C@H]2CCCCN2C)C2CCCCC2)OC(C)=O)n1", "growth": "-3.53% (active)"},
      {"smiles": "CC(=O)OC1CCC2(C)C(CCC3C2CC(=O)C2(C)C3CC(Sc3ccc(N(CCCl)CCCl)cc3)C2C(C)=O)C1", "note": "(stereo not drawn)", "growth": "85.6%"},
      {"smiles": "COc1ccc(S(=O)(=O)N(Cc2ccc3c(c2)C=CC(C)(C)O3)c2ccccc2)cc1OC", "growth": "96.6%"},
      {"smiles": "CC[C@H](C)[C@H](NC(=O)[C@H]1CCCCN1C)C(=O)N(C)[C@H](CC(=O)c1nc(C(=O)N[C@@H](Cc2ccccc2)C[C@H](C)C(=O)O)cs1)C(C)C", "growth": "88%"},
      {"smiles": "COC(=O)[C@@H](C)C[C@H](Cc1ccccc1)NC(=O)c1csc([C@@H](C[C@H](C(C)C)N(C)C(=O)[C@@H](NC(=O)C23CC(NC(C)=O)(C2)C3)C2CC2)OC(C)=O)n1", "growth": "57.9%"},
      {"smiles": "O=C1CC2(CC3(Cl)C(Cl)=C(Cl)C2(Cl)C3(Cl)Cl)C(=O)O1", "note": "(stereo not drawn)", "growth": "128%"},
      {"smiles": "C[n+]1c(/C=C/c2ccc(N(CCCl)CCCl)cc2)sc2ccccc21", "growth": "80.8%"},
      {"smiles": "CC[C@H](C)[C@H](NC(=O)NC(C)(C)C)C(=O)N(C)[C@H](C[C@@H](OC(C)=O)c1nc(C(=O)N[C@@H](Cc2ccccc2)C[C@H](C)C(=O)OC)cs1)C(C)C", "growth": "13%"},
      {"smiles": "CCCCCCCC[N+](C)(CCCCCCCC)CCCCCCCC", "growth": "-87% (active)"},
      {"smiles": "CC(=O)O[C@H]1C(=O)[C@@]2(C)[C@H]([C@H](OC(=O)c3ccccc3)[C@]3(O)C[C@H](OC(=O)[C@H](OC(=O)OC[C@@H]4COC(C)(C)O4)[C@@H](NC(=O)c4ccccc4)c4ccccc4)C(C)=C1C3(C)C)[C@]1(OC(C)=O)CO[C@@H]1C[C@@H]2O", "growth": "2.49% (active)"},
      {"smiles": "CC(=O)O[C@H]1C(=O)[C@@]2(C)[C@H]([C@H](OC(=O)c3ccccc3)[C@]3(O)C[C@H](OC(=O)[C@H](OC(=O)OCC4COC(C)(C)O4)[C@@H](NC(=O)c4ccccc4)c4ccccc4)C(C)=C1C3(C)C)[C@]1(OC(C)=O)CO[C@@H]1C[C@@H]2O", "note": "(stereo partly drawn)", "growth": "39.9%"},
      {"smiles": "CC[C@H](C)[C@H](NC(=O)C12CC(NC(C)=O)(C1)C2)C(=O)N(C)[C@H](C[C@@H](OC(C)=O)c1nc(C(=O)N[C@@H](Cc2ccccc2)C[C@H](C)C(=O)OC)cs1)C(C)C", "growth": "28.5%"},
      {"smiles": "CCn1cnc2c(Nc3cccc(Cl)c3)nc(N[C@@H]3CCCC[C@@H]3N)nc21", "growth": "-22.3% (active)"},
      {"smiles": "O=C(O)C1C(C(=O)O)C2(Cl)C(Cl)=C(Cl)C1(Cl)C2(Cl)Cl.[Hg]", "note": "(stereo not drawn)", "growth": "86.4%"},
      {"smiles": "CC[C@H](C)[C@H](NC(=O)[C@H]1CCCCN1C)C(=O)N(C)[C@H](C[C@@H](OC(C)=O)c1nc(C(=O)N[C@@H](Cc2ccccc2)C[C@H](C)C(=O)OC)cs1)C(C)C", "growth": "19.5%"},
      {"smiles": "CN1C(=O)C(=Cc2cn(CCCCCCn3c4ccccc4c(=O)c4ccccc43)c3ccccc23)C(=O)N(C)C1=O", "growth": "103%"},
      {"smiles": "CC(C)(C)C(=O)OCOP(=O)(OCOC(=O)C(C)(C)C)C1CCCN(O)C1=O", "note": "(stereo not drawn)", "growth": "5.67% (active)"},
      {"smiles": "COC(=O)[C@@H](C)C[C@H](Cc1ccc2ccccc2c1)NC(=O)c1csc([C@@H](C[C@H](C(C)C)N(C)C(=O)[C@@H](NC(=O)[C@H]2CCCCN2C)C(C)C)OC(C)=O)n1", "growth": "21.2%"},
      {"smiles": "C=C1C(=O)O[C@H]2[C@H]1CC/C(COC(=O)C(=O)c1cn(Cc3ccccc3)c3ccccc13)=C\\CC[C@@]1(C)O[C@@H]21", "growth": "-57.2% (active)"},
      {"smiles": "CN(CCCCN(C)CCOS(C)(=O)=O)CCOS(C)(=O)=O", "growth": "79.7%"},
      {"smiles": "NC(=O)CNc1ccc([As]=[As]c2ccc(NCC(N)=O)cc2)cc1", "note": "(stereo not drawn)", "growth": "30%"}
    ]}
  ]
}
